Assay [1] has as its target Calcium and integrin-binding protein 1 (Homo sapiens) (UniProt Q99828). The assay can be described thus: Primary qHTS for Identification of Calcium Integrin Binding Protein 1 (CIB1) Competitor (AID 1508620).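 Further: GST tagged CIB1 binding a fluorescein labelled alphaIIb integrin peptide tracer; top concentration of the series differs between compounds; on the % scale 0 is the no-effect control and ±100 the full control effect.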 A digest of the protocol:
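Fluorescence polarization competition: GST-tagged CIB1 (1 uM final) preincubated with compound 15 min at room temperature, then FITC-labelled alphaIIb peptide (100 nM final) added. After 15 min at room temperature, polarization read at Ex 480/Em 540.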
Background: qHTS replaces the single test concentration by a dilution series.

The nature of assay [2]: Primary qHTS for small molecule stabilizers of the endoplasmic reticulum resident proteome: Secreted ER Calcium Modulated Protein (SERCaMP) assay (AID 1508630). Further: on the % scale 0 is the no-effect control and ±100 the full control effect. A digest of the protocol:
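GLuc-SERCaMP-expressing SH-SY5Y cells, pretreated 16 h with compound, are challenged with thapsigargin to empty ER calcium stores; after 4 h, coelenterazine is added directly to the medium and luminescence is imaged.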

Assay [3] deals with Cytochrome P450 2C9 (Homo sapiens) (UniProt P11712). The assay can be described thus: Cytochrome P450 family 2 subfamily C member 9 (CYP2C9) small molecule antagonists: luciferase biochemical (cell-free) qHTS assay (AID 1645842; active means well fitted curve in the direction sought with a large enough effect in the repeat runs; an effect the other way counts as inactive or inconclusive; further: nearly all actives have a fitted effect of over 55% in size; further: potency means the concentration at half of the fitted maximal effect; on activity change, negative = inhibition: series mostly up to about 57 µM; on the % scale 0 is the no-effect control and ±100 the full control effect). In short, it runs like this:
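Luminescence, after 20 min with luciferin detection reagent, reflected CYP2C9 turnover during a 1 h NADPH-driven reaction at 37C. Enzyme-substrate mix contained 0.4% bovine serum albumin and was preincubated with compound 10 min at room temperature.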

A short description of assay [4]: Primary qHTS for inhibitors of nuclear receptor binding SET domain protein 2 (NSD2) in an isogenic RCH-ACV NSD2 p.E1099K mutant (9B) (AID 1645876). Further: nearly all actives have a fitted effect of over 70% in size. Further: potency means the concentration at half of the fitted maximal effect.
Assay [5] can be described thus: Primary qHTS for inhibitors of nuclear receptor binding SET domain protein 2 (NSD2) in an RCH-ACV wild type WT cells (2C) (AID 1645877). Further: nearly all actives have a fitted effect of over 70% in size. Further: potency means the concentration at half of the fitted maximal effect.
Assay [6] addresses N-terminal Xaa-Pro-Lys N-methyltransferase 1 (Homo sapiens) (UniProt Q9BV86). The assay can be described thus: Confirmatory qHTS for Inhibitors of N-terminal methyltransferase 1 (NTMT1): MTaseGlo Assay (AID 1645874).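 Further: luminescence from SAH made as NTMT1 methylates SPKRIA peptide using SAM; series mostly up to about 100 µM; 0% = DMSO control and -100% = no-enzyme control; nearly all actives have a fitted effect of over 65% in size.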 In short, it runs like this:
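Luminescent MTase-Glo read-out of SAH. 125 nM NTMT1, 100 uM SAM, 1 uM SPKRIA substrate, 30 min RT reaction after 15 min compound preincubation. Normalized to no-enzyme and DMSO controls; Hill fit.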

Several values for one entry are separate records, joined by “and”; a condition that tells them apart may be missing. Equal values may be shown once. Results filed as inconclusive are left out. A number with no mark means an inactive call. Activity calls are given as the source filed them. Unless noted, the call rests on the fitted dose curve; in most records, active means well fitted curve in the direction sought with a large enough effect; inconclusive means small, poorly fitted or top-dose-only effect, or another doubt; inactive means no such curve, though single readings can be large; an effect the other way counts as inactive or inconclusive.

Chain of Calcium and integrin-binding protein 1 (Homo sapiens) (Q99828 whole entry, looked up): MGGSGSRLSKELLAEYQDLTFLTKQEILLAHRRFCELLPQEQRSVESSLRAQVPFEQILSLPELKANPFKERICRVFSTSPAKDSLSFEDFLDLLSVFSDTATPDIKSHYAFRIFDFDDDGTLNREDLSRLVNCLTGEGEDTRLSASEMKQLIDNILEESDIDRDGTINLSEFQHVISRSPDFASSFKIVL
Chain of Cytochrome P450 2C9 (Homo sapiens) (P11712 whole entry, looked up): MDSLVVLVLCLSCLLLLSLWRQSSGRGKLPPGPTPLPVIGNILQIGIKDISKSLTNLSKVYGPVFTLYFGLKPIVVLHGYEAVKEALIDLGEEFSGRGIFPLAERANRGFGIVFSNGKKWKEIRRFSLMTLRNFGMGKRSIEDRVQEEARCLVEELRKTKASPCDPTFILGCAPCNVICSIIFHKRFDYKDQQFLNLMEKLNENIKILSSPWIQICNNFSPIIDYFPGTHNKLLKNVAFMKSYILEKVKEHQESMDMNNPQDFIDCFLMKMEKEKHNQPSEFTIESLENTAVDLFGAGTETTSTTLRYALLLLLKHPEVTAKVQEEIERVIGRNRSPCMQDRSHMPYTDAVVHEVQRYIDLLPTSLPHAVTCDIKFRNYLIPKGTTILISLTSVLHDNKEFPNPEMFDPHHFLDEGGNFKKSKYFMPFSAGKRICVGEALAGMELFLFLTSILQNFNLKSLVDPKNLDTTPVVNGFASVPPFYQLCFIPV
Chain of N-terminal Xaa-Pro-Lys N-methyltransferase 1 (Homo sapiens) (Q9BV86 whole entry, looked up): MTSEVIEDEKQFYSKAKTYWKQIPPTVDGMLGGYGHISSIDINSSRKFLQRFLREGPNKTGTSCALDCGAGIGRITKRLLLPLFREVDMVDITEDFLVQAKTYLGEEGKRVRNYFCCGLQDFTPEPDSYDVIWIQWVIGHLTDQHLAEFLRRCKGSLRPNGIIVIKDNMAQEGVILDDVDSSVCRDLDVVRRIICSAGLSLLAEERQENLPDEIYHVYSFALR

Consider `CC1(O)CC(c2nc(-c3ccc4ccc(-c5ccccc5)nc4c3)c3c(N)nccn23)C1` (stereo not drawn), for which the result in assay [1] was inactive. In addition, in assay [2], the Potency result was “inactive”. In addition, the Potency is 2.13 µM (active) and 952 nM (active) in assay [3]; 12.9 µM (active) in assay [4]; 18.3 µM (active) in assay [5].

As for `CC(C)(C)c1cc(C(C)(C)C)c(NC(=O)c2c[nH]c3ccccc3c2=O)cc1O`, the outcome in assay [1] was inactive. The Potency result in assay [2] is “inactive”. The values for the Potency in assay [4] and in assay [5] were 14.8 µM (active) and 16.6 µM (active), respectively.

For `Cc1cn2c(-c3cn[nH]c3)cnc2c(Nc2ccc(C(=O)N3CCNCC3)cc2F)n1`, in assay [1], the outcome was inactive. Further, in assay [2], the Potency result was “inactive”. For the same compound, the Potency in assay [4] is 9.16 µM (active); in assay [5], 12.9 µM (active).

As to `CC1(C)CCC(c2ccc(Cl)cc2)=C(CN2CCN(c3ccc(C(=O)NS(=O)(=O)c4ccc(N[C@H](CCN5CCOCC5)CSc5ccccc5)c(S(=O)(=O)C(F)(F)F)c4)cc3)CC2)C1`, the outcome in assay [1] was inactive. For the same compound, the Potency result in assay [2] was “inactive”. The Potency in assay [4] was 1.03 µM (active) and 1.18 µM (active); in assay [5], 365 nM (active) and 742 nM (active).

Take `CNC(=O)c1ccc(-c2cnc3ncc(Cc4ccc5ncccc5c4)n3n2)cc1F`: in assay [1], the outcome was inactive. For the same compound, the Potency result in assay [2], in assay [4] and in assay [5] was “inactive” each time. The Potency in assay [3] was 2.13 µM (active).

For the compound `COc1cc2c(NC3CCN(C(C)C)CC3)nc(C3CCCCC3)nc2cc1OCCCN1CCCC1`, the outcome in assay [1] was inactive. In addition, the Potency entry in assay [2] and in assay [6] was “inactive” each time. Besides, the Potency is 9.16 µM (active) and 8.33 µM (active) in assay [4]; 11.5 µM (active) and 6.61 µM (active) in assay [5].

Turning to `NC1(Cc2ccc(Cl)cc2)CCN(c2ncnc3[nH]ccc23)CC1`, the outcome in assay [1] was inactive. The Potency entry in assay [2] and in assay [3] was “inactive” each time. Besides, the figures for the Potency in assay [4] and in assay [5] were 9.34 µM (active) and 8.33 µM (active), respectively.

Turning to `COc1ccc(CC2c3cc(OC)c(OC)cc3CC[N+]2(C)CCC(=O)OCCCCCOC(=O)CC[N+]2(C)CCc3cc(OC)c(OC)cc3C2Cc2ccc(OC)c(OC)c2)cc1OC` (stereo not drawn), the activity change, negative = inhibition is -3.2% [at 6.45 µM] in assay [1] and 101% [at 7.35 µM] in assay [2]. Also, in assay [3], the Potency result is “inactive”. Also, the Potency in assay [4] and in assay [5] was 23.5 µM (active) each time.

Turning to `Cc1ccc(CN2CCNCC2)cc1NC(=O)CNc1ccc(F)c(F)c1`, in assay [1], the result was inactive. In addition, the Potency result in assay [2], in assay [3], in assay [4] and in assay [5] was “inactive” in each case.

With `Cc1cc(C(=O)N2CCN(c3cccc(Cl)c3)CC2)n(-c2ccccc2)n1`, in assay [1], the result was inactive. Moreover, in assay [2], the Potency entry is “inactive”. For the same compound, the Potency in assay [4] was 2.09 µM (active); in assay [5], 1.32 µM (active).

For the compound `CCN(CC)CCNC(=O)c1ccc2nc(-c3ccccc3)c(-c3ccc(CN4CCC(n5c(=O)[nH]c6ccccc65)CC4)cc3)nc2c1`, the result in assay [1] was inactive. In addition, in assay [2], the Potency entry was “inactive”. Besides, the Potency in assay [4] was 2.58 µM (active) and 3.32 µM (active); in assay [5], 2.58 µM (active) and 4.17 µM (active).

As for `O=C(c1ccc(Nc2nccc(-c3cc4ccccc4s3)n2)cc1)N1CCC(N2CCCC2)CC1`, the result in assay [1] was inactive. The Potency result in assay [2] and in assay [3] was “inactive” each time. The Potency in assay [4] was 1.45 µM (active) and 1.66 µM (active); in assay [5] it was 1.63 µM (active) and 1.66 µM (active).

As for `CC(C)c1cc(-c2n[nH]c(=O)n2-c2ccc3c(ccn3C)c2)c(O)cc1O`, the result in assay [1] was inactive. In assay [2], the Potency result was “inactive”. Moreover, the Potency in assay [3] was 1.69 µM (active); in assay [4], 25.8 nM (active) and 29.5 nM (active); in assay [5], 25.8 nM (active) and 29.5 nM (active).

Regarding `Cc1cc(Nc2ncnc3ccc(-c4ccc(CNCCS(C)(=O)=O)o4)cc23)ccc1Oc1ccn2ncnc2c1`, the result in assay [1] was inactive. In addition, the Potency result in assay [2] was “inactive”. In addition, the Potency is 12 µM (active) in assay [3]; 16.3 µM (active) and 16.6 µM (active) in assay [4]; 10.3 µM (active) and 14.8 µM (active) in assay [5].

As for `COc1cc(OC2CCN(C)CC2)ccc1Nc1ncc2c(n1)n(C1CCCC1)c(=O)n2C`, in assay [1], the result was inactive. Moreover, the Potency entry in assay [2] was “inactive”. The Potency is 5.25 µM (active) in assay [4] and 3.72 µM (active) in assay [5].

Regarding `Nc1nc(-c2nn(Cc3ccccc3F)c3ncccc23)nc(N)c1N1CCOCC1`, the outcome in assay [1] was inactive. The Potency entry in assay [2], in assay [4] and in assay [5] was “inactive” throughout.

For the origin of these results see PubChem BioAssay (NCATS).
